Source: PubChem BioAssay (National Center for Advancing Translational Sciences (NCATS))
Sampled rows, rich in hits. Any-hit rate of the full collection: about 2.4%.
D2 PAM-1: HTS Assay for Positive Allosteric Modulators of the Human D2 Dopamine Receptor: Primary Screen for Potentiators | potentiation, % at 10 µM | HEK293 T-REx D2, calcium flux, EC20 dopamine potentiation | 340,000 tested, 0.34% active;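 active means potentiation over 3 SD above the plate norm, cut at about 30% in these data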; further: 0% is about no effect
Target sequence (P14416 whole entry, looked up): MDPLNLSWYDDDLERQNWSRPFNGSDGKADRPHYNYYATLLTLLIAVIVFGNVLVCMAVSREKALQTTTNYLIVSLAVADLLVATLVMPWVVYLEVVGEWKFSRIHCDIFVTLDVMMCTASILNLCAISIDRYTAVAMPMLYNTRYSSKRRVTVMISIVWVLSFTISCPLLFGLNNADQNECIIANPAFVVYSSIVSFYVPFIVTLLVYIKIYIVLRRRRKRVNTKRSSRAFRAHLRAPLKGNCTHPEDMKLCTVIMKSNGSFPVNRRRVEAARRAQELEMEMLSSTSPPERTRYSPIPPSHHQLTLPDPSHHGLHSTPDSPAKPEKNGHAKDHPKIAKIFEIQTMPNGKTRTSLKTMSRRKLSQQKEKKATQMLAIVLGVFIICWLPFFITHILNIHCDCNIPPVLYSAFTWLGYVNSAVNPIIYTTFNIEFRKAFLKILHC
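Primary screen. Calcium kinetics in induced HEK293 T-REx D2 cells: compound pre-addition 180 s, EC20 dopamine, 180 s more.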
D2 ag-1: Beta-Arrestin HTS for Positive Allosteric Modulators of the Human D2 Dopamine Receptor: Agonists. D(2) dopamine receptor (Homo sapiens), P14416. DiscoveRx PathHunter D2 beta-arrestin, luminescence, 90 min; 100% = 57 uM dopamine signal. activation, % (no concentration beside the values). 360,000 tested, 0.084% active. AID 624465, 2012; in the data active means activation above about 40%; inconclusive means between about 15% and that limit
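Agonist mode: compounds alone added to overnight-plated D2 PathHunter cells for 90 min at 37 C, with 57 uM final dopamine (EC100) defining full response. Beta-arrestin recruitment detected by chemiluminescent reagent, read after 1 h at ambient temperature.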
D2 antag: HTS Assay for Allosteric Antagonists of the Human D2 Dopamine Receptor: Primary Screen for Antagonists; D(2) dopamine receptor (Homo sapiens), P14416; HEK293 TREx D2 cells, calcium flux, dopamine EC80; inhibition, % at 10 µM; 340,000 tested, 2% active; in the data active means inhibition above about 30%; inactive means below that, where a call was filed; further: 0% is about no effect
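HEK293 T-REx D2 cells, tet-induced, calcium dye no-wash. Cpd pintool add, 180 s kinetic, then EC80 DA, 180 s kinetic. Ca flux read.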
D2 ag-2: HTS Assay for Allosteric Agonists of the Human D2 Dopamine Receptor: Primary Screen for Agonists. HEK293 T-REx D2 cells, calcium flux agonist mode. activation, % at 2 µM. D(2) dopamine receptor (Homo sapiens), P14416. 340,000 tested, 0.53% active;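 active means activation over 3 SD above normal in the single-dose calcium agonist read, cut at about 30% in these data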; further: 0% is about no effect
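Agonism is scored from calcium flux in a force-coupled, inducible HEK293 cell line expressing D2, read kinetically for 180 s after compound addition against dopamine controls.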
D2 PAM-2: Beta-Arrestin HTS for Positive Allosteric Modulators of the Human D2 Dopamine Receptor: Potentiators; D(2) dopamine receptor (Homo sapiens), P14416; DiscoveRx D2 beta-arrestin cells, luminescence, 90 min; 100% = 57 uM dopamine signal; potentiation, % (no concentration beside the values); 360,000 tested, 0.23% active; AID 624464, 2012; in the data active means potentiation above about 50%; inconclusive means mostly about 30% to 49%
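PathHunter D2 cells, attached overnight at 37 deg C, received compound in DMSO plus dopamine at EC20 (50 nM final) for 90 min at 37 deg C. Beta-arrestin recruitment was read as luminescence after 1 h with detection reagent at ambient temperature.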
* = called active by the depositor; ? = inconclusive; · = not tested or not shown; ! = not confirmed by another sample.

SMILES	D2 PAM-1	D2 ag-1	D2 antag	D2 ag-2	D2 PAM-2
COc1ccccc1C(=O)Nc1ccccc1C(=O)N1C(C)CCCC1C (stereo not drawn)	-2	-3	48*	-1	-6
COCCNCC1C(Oc2ccc(Cl)cc2)C(=O)N1c1ccccc1C (stereo not drawn)	-34	1	50*	1	-23
CC(C)OC(=O)c1c(NC(=O)CCn2nnc3ccccc32)sc2c1CCCC2	·	0	37*	4	3
Cc1ccc2oc(=O)cc(CN3CCN(Cc4ccccc4)CC3)c2c1	-21	0	52*	-1	-13
Nc1c(-c2nc(-c3ccc4c(c3)OCO4)cs2)c2ccccn2c1C(=O)c1ccccc1	-7	·	·	0	·
Cc1onc(-c2ccccc2Cl)c1C(=O)O/N=C(\N)c1ccccc1	-1	43*	5	-2	?
CCOC(=O)CSc1nnc(CNC(=O)c2cccc(C)c2)n1C	4	?	35*	0	0
Cc1ccc(S(=O)(=O)NC(=O)C2(C)CCN2C(=O)c2ccccc2)nc1 (stereo not drawn)	·	-5	·	·	-10
COCCCN(C(=O)Cc1coc2cc(C)c(C)cc12)c1c(N)n(Cc2ccccc2)c(=O)[nH]c1=O	5	-1	48*	0	-2
Cc1ccc(NC2=C(Cl)C(=O)c3ccccc3C2=O)cc1	-4	8	16	0	21
C[C@H]1COC(=O)CC/C=C\C[C@H](CC(=O)N(CCO)Cc2ccccc2)C(=O)N1	·	-2	·	·	-3
Clc1ccc(SCCCN2CCCCC2)cc1	-26	-3	38*	-1	-21
COc1cc(OC)cc(C(=O)NCC2CCCN(Cc3ccc(SC)cc3)C2)c1 (stereo not drawn)	-21	-10	51*	-1	-29
COc1ccc(CCN(C)C/C=C/c2ccccc2[N+](=O)[O-])cc1OC	-23	-4	57*	1	-22
COC(=O)C(N)Cc1ccc(Cl)cc1 (stereo not drawn)	13	-6	-8	-1	-2
CCN1CCN(C(=O)CN(CC)S(=O)(=O)c2ccc(F)cc2)CC1	·	-6	·	·	-19
CCCC(=O)N1CCC1(C)C(=O)Nc1ccc(OC)c(OC)c1 (stereo not drawn)	·	-3	·	·	-9
CC(C)(C)c1ccc(OCC(=O)NNC(=O)C2CCCO2)cc1 (stereo not drawn)	-2	-3	5	0	1
Cc1nc2sccn2c(=O)c1S(=O)(=O)Nc1ccc(N2CCN(C(=O)C(C)C)CC2)cc1	51*!	3	-5	-1	1
CC(C)(C)OC(=O)N1CCC(c2c(C(=O)N3CCN(Cc4ccccc4)CC3)cnn2-c2cccc(Cl)c2)CC1	-1	·	·	-1	·
COc1ccc(CNC(=O)c2ccc(NC(=O)N3CCSc4ncccc43)cc2)c(OC)c1	5	·	·	-1	·
COc1ccc(Br)cc1CNC(=O)c1nn(-c2ccc(C)cc2)c(=O)c2c1c1ccccc1n2C	-8	·	·	-1	·
CC1CCCN(C(=O)c2ccc3c(c2)OCO3)C1 (stereo not drawn)	-1	-7	6	0	-13
Cc1ccc2[nH]c3c(c2c1)CN(C(=O)CN1CCSCC1)CC3	-4	·	-13	-3	·
Cc1cc(C)n(CCn2nc(C)cc2C)n1	-1	-1	41*	1	-10
SMILES	D2 PAM-1	D2 ag-1	D2 antag	D2 ag-2	D2 PAM-2
Cc1ccc(S(=O)(=O)CC(=O)Nc2ncc([N+](=O)[O-])s2)cc1	4	-6	-15	-3	-12
COc1ccc(C(=O)NCc2cnn(C)c2)cc1OC1CCN(C(C)C)CC1	-2	3	0	1	-2
COc1ccc2c(c1)C=C(CN1CCN(Cc3ccccc3C)C(CCO)C1)CO2 (stereo not drawn)	-20	4	58*	-1	-25
Cc1cccc(NC(=S)NC2CC3CCCC(C2)N3Cc2cccs2)c1 (stereo not drawn)	-22	1	77*	1	-30
CC1CCCC(C)N1C(=O)c1ccc(S(=O)(=O)NCc2ccco2)cc1 (stereo not drawn)	·	0	37*	-3	-6
CN(C)CCCN1c2ccccc2Sc2ccc3ccccc3c21	·	-1	·	·	-28
O=C(Cc1noc2ccccc12)NNC(=S)Nc1ccccc1	·	-6	·	·	-10
O=C(CSc1ccc(S(=O)(=O)N2CCCCC2)cn1)Nc1ccccc1Br	10	41*	3	-1	1
COCCN(C(=O)CNC(=O)c1ccco1)C(C(=O)NC1CCCC1)c1ccccc1F (stereo not drawn)	12	2	-16	1	-2
CCOC(=O)N1CCN(C(=O)CNC(=O)c2nn(-c3ccc(OC)c(Cl)c3)c(=O)c3ccccc23)CC1	43*	13	-7	-1	19
CCc1nc(NCC2CC2)c2nnn(Cc3ccccc3)c2n1	·	-1	·	·	-8
O=C(/C=C/c1ccc(N2CCC(c3ccccc3)=N2)cc1)c1ccccc1	-4	-5	33*	37*	-14
Cc1ccc(NC(=O)NCc2ccccn2)cc1	4	2	59*	-2	-10
Cn1c(Cn2nnc3ccccc32)nnc1SCC(N)=O	34*	-3	7	-3	-5
COCC1CCN(Cc2c(C(=O)N3CCN(C4CCCCC4)CC3)nc3ccccn23)C1 (stereo not drawn)	-5	-4	-14	0	-50
COc1cccc(CN2CCC(C(=O)N3CCN(Cc4ccc5c(c4)OCO5)CC3)CC2)c1	-1	-4	5	1	-21
Cc1ccc(S(=O)(=O)N(Cc2ccc(F)cc2)Cc2ccco2)cc1	-17	3	-18	0	-3
COc1ccc(-c2cc(OC(=O)c3ccccc3Cl)c3c(C)oc(C)c3c(=O)c2)cc1OC	5	·	·	-1	·
COc1ccc2oc(C(=O)OCC(=O)Nc3cccc(S(=O)(=O)N4CCOCC4)c3)c(C)c2c1	2	3	-4	1	-1
CC(=O)Nc1cccc(NC(=O)C2CC(=O)N(C3CCCCC3)C2)c1 (stereo not drawn)	-2	0	3	-1	4
O=C(NC1(C(F)(F)F)C(=O)Nc2c1c(=O)[nH]c(=O)n2-c1ccc(Cl)cc1)c1ccccc1F (stereo not drawn)	1	·	·	1	·
CC(C)c1nnc(NC(=O)CC23CC4CC(CC(C4)C2)C3)s1	2	-7	36*	4	-2
O=C(CCN1CCN(S(=O)(=O)c2ccc(Cl)cc2)CC1)Nc1ccc(F)cc1	11	-1	·	·	-8
